Assay results as given in PubChem BioAssay.
Activity calls are given as the source filed them.

Tests used:
[1] = binders of probe aFSTL3 on microarray, primary screen, stem cell growth factor project, biochemical, small-molecule microarray, fluorescence 635/667 (AID 1064); settings: higher = more signal;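 also: measures binding of the biotinylated anti-FSTL3 antibody to printed compounds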
[2] = binders from COS7 lysate, DM2A8 probe, primary screen, torsin A project, cell lysate, small-molecule microarray, fluorescence 635/667 (AID 1065); settings: higher = more signal, COS7 lysate expressing mutant human TOR1A
[3] = binders of probe aFGF2 on microarray, primary screen, stem cell growth factor project, biochemical, small-molecule microarray, fluorescence 635/667 (AID 1067); settings: higher = more signal;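 also: measures binding of biotinylated aFGF2 protein to printed compounds on slides; z-score merges feature fluorescence and signal-to-noise across triplicate slides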
[4] = binders of probe aFGF10 on microarray, primary screen, stem cell growth factor project, biochemical, small-molecule microarray, fluorescence 635/667 (AID 1071); settings: higher = more signal;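 also: score merges 667 nm spot intensity and signal to noise from triplicate slides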
[5] = target: Neurogenic locus notch homolog protein 2 (Homo sapiens) (UniProt Q04721); assay: Notch2 binders on small-molecule microarrays, primary screen, biochemical, small-molecule microarray, 635 nm fluorescence, stem cell growth factors (AID 1073); settings: Notch2 binding, higher = more signal
Sequence of Neurogenic locus notch homolog protein 2 (Homo sapiens) (Q04721 whole entry, looked up, canonical isoform): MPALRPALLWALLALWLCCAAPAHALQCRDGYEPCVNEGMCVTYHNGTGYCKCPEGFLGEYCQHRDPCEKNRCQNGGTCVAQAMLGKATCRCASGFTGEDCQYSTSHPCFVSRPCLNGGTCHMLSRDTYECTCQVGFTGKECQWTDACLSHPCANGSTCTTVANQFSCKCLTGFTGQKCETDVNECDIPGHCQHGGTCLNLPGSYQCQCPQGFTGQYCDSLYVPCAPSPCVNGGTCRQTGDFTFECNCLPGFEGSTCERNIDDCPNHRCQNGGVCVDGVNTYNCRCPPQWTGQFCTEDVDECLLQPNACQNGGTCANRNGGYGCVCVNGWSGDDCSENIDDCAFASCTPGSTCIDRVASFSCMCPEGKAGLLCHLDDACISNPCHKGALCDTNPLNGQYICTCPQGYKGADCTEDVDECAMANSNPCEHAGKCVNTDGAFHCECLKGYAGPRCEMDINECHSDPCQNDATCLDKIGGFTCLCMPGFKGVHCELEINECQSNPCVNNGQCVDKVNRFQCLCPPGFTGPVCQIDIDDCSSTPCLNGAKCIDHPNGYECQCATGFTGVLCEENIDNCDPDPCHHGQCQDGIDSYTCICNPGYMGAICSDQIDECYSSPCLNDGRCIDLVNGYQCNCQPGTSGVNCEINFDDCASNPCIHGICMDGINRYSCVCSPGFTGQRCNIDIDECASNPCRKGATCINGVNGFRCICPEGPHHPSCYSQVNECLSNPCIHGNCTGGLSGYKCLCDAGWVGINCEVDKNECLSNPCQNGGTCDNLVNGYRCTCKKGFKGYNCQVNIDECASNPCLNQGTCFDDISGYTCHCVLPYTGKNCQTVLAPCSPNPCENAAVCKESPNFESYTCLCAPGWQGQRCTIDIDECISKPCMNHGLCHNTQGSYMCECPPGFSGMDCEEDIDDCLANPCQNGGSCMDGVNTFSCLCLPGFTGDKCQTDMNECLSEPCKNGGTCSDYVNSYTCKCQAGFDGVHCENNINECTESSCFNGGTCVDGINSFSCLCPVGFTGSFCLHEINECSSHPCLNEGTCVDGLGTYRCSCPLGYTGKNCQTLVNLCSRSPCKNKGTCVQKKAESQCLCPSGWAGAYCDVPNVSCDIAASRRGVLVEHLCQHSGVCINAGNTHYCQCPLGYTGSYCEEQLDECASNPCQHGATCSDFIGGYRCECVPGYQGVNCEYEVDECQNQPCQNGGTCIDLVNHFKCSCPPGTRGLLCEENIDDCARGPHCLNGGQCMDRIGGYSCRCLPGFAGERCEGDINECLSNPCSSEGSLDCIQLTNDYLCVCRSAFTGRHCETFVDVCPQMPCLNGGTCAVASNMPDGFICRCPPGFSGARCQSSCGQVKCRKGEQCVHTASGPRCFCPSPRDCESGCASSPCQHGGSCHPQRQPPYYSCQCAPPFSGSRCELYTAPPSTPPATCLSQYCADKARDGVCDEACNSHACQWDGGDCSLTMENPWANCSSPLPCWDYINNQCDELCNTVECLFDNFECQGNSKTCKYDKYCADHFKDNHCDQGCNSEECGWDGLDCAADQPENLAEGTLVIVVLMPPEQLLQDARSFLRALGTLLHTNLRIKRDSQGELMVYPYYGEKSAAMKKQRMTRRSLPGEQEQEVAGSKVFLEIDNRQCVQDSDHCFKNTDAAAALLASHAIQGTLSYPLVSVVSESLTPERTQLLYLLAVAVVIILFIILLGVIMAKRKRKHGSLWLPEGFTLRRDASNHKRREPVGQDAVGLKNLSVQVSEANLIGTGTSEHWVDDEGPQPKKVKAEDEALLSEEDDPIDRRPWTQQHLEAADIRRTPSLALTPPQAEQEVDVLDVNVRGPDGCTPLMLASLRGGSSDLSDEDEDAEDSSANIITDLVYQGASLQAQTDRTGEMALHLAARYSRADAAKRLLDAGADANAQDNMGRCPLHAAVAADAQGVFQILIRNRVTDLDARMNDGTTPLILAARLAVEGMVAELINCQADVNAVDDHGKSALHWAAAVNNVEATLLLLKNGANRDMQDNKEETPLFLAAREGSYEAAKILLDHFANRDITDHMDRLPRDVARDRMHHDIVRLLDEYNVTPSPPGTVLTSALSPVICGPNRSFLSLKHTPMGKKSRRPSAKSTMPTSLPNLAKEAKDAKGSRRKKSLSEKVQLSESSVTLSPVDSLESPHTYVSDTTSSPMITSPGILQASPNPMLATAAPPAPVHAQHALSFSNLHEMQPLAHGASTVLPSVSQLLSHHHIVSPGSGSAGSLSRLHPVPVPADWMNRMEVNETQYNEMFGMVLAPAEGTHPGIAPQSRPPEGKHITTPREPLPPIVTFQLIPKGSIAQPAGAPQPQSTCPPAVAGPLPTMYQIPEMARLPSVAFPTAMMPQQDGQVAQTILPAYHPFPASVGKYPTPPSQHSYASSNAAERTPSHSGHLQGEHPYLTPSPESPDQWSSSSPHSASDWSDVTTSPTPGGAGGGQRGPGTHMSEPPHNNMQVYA

[6] = target: Pro-neuregulin-1, membrane-bound isoform (Homo sapiens) (UniProt Q02297); assay: NRG1 binders on small-molecule microarrays, primary screen, psychiatric disease protein project, biochemical, small-molecule microarray, fluorescence 635/667 (AID 1075); settings: NRG1 binding, 635 nm fluorescence, higher = more signal;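 also: score combines 667 nm spot fluorescence with signal to noise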
[7] = test system: Neuregulin-1 EGF-like domain; assay: binders of neuregulin-1 EGF-like domain, primary screen, biochemical, small-molecule microarray, 635 nm fluorescence (AID 1081); settings: small-molecule microarray binding, higher = more signal;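 also: binding of the protein to compounds printed on small-molecule microarray slides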
[8] = FRG1 promoter luciferase signal modulators, primary screen, FRG1 inhibition for FSHD, cell-based, C2C12 myotubes, firefly/Renilla luciferase, luminescence (AID 1084); settings: higher = more signal, called active from +8 up or from −8 down
[9] = binders of probe aFST on microarray, primary screen, stem cell growth factor project, biochemical, small-molecule microarray, fluorescence 635/667 (AID 1086); settings: higher = more signal;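 also: score merges 667 nm fluorescence with signal-to-noise of each printed compound spot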
[10] = binders of probe aHhip on microarray, primary screen, stem cell growth factor project, biochemical, small-molecule microarray, fluorescence 635/667 (AID 1087); settings: higher = more signal;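 also: score merges spot fluorescence at 667nm with spot signal to noise ratio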
[11] = test system: PRMT1 (protein arginine N-methyltransferase 1); assay: PRMT1 binders on small-molecule microarrays, primary screen, biochemical, small-molecule microarray, 635 nm fluorescence (AID 1088); settings: small-molecule microarray binding, higher = more signal;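 also: binding of Prmt1 protein to compounds spotted on small-molecule microarray slides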
[12] = yeast growth modulation, basal conditions, primary screen, YJM789 clinical isolate, OD600, 24 h (AID 1089);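 also: growth of clinical yeast isolate S. cerevisiae YJM 789 seeded 1000 cells per well; test concentration not given here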; settings: S. cerevisiae YJM789 growth, higher = more signal, called active from +8 up or from −8 down
[13] = fission yeast growth modulation, primary screen, strain 972, OD600, 24 h, no modulator (AID 1090);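 also: basal condition with compound alone and no growth modifier present; test concentration not given here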; settings: S. pombe 972 growth, higher = more signal, called active from +8 up or from −8 down
[14] = S. cerevisiae growth modulation with rapamycin, primary screen, strain BY4716, OD600, 96 h (AID 1091); settings: higher = more signal, called active from +8 up or from −8 down; also: test concentration not given here
[15] = target: Torsin-1A-interacting protein 2 (Homo sapiens) (UniProt Q8NFQ8); assay: LULL1 binders on small-molecule microarray, primary screen, cell lysate, human LULL1 lysate, 635/667 nm fluorescence (AID 1092); settings: hLULL1 lysate binding, 635 nm fluorescence, higher = more signal;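 also: probe is lysate of COS7 cells overexpressing human LULL1; score merges per-feature 667 nm fluorescence with signal-to-noise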
[16] = E. coli growth modulation, two-sided OD650, primary screen, E. coli filamentation project, strain DRC41, 24 h (AID 1093); settings: OD650, 24 h, higher = more signal, called active from +8 up or from −8 down;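 also: MC1000 strain lacking acrAB efflux and sulA so SOS filamentation is blocked; test concentration not given here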
[17] = small-molecule microarray binders of probe aLefty2, primary screen, biochemical, biotinylated probe, 635/667 nm fluorescence (AID 1094); settings: higher = more signal;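 also: score merges spot fluorescence near 667 nm with spot signal-to-noise ratio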
[18] = test system: Noggin (protein binding on small-molecule microarray); assay: Noggin binders on small-molecule microarray, primary screen, biochemical, 635/667 nm fluorescence (AID 1095); settings: 635 nm fluorescence, higher = more signal;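 also: score merges 667 nm feature fluorescence with signal to noise over triplicate slides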
[19] = target: Neurogenic locus notch homolog protein 3 (Homo sapiens) (UniProt Q9UM47); assay: NOTCH3 binders on small-molecule microarray, primary screen, biochemical, 635/667 nm fluorescence (AID 1096); settings: NOTCH3 binding, 635 nm fluorescence, higher = more signal
Sequence of Neurogenic locus notch homolog protein 3 (Homo sapiens) (Q9UM47 whole entry, looked up): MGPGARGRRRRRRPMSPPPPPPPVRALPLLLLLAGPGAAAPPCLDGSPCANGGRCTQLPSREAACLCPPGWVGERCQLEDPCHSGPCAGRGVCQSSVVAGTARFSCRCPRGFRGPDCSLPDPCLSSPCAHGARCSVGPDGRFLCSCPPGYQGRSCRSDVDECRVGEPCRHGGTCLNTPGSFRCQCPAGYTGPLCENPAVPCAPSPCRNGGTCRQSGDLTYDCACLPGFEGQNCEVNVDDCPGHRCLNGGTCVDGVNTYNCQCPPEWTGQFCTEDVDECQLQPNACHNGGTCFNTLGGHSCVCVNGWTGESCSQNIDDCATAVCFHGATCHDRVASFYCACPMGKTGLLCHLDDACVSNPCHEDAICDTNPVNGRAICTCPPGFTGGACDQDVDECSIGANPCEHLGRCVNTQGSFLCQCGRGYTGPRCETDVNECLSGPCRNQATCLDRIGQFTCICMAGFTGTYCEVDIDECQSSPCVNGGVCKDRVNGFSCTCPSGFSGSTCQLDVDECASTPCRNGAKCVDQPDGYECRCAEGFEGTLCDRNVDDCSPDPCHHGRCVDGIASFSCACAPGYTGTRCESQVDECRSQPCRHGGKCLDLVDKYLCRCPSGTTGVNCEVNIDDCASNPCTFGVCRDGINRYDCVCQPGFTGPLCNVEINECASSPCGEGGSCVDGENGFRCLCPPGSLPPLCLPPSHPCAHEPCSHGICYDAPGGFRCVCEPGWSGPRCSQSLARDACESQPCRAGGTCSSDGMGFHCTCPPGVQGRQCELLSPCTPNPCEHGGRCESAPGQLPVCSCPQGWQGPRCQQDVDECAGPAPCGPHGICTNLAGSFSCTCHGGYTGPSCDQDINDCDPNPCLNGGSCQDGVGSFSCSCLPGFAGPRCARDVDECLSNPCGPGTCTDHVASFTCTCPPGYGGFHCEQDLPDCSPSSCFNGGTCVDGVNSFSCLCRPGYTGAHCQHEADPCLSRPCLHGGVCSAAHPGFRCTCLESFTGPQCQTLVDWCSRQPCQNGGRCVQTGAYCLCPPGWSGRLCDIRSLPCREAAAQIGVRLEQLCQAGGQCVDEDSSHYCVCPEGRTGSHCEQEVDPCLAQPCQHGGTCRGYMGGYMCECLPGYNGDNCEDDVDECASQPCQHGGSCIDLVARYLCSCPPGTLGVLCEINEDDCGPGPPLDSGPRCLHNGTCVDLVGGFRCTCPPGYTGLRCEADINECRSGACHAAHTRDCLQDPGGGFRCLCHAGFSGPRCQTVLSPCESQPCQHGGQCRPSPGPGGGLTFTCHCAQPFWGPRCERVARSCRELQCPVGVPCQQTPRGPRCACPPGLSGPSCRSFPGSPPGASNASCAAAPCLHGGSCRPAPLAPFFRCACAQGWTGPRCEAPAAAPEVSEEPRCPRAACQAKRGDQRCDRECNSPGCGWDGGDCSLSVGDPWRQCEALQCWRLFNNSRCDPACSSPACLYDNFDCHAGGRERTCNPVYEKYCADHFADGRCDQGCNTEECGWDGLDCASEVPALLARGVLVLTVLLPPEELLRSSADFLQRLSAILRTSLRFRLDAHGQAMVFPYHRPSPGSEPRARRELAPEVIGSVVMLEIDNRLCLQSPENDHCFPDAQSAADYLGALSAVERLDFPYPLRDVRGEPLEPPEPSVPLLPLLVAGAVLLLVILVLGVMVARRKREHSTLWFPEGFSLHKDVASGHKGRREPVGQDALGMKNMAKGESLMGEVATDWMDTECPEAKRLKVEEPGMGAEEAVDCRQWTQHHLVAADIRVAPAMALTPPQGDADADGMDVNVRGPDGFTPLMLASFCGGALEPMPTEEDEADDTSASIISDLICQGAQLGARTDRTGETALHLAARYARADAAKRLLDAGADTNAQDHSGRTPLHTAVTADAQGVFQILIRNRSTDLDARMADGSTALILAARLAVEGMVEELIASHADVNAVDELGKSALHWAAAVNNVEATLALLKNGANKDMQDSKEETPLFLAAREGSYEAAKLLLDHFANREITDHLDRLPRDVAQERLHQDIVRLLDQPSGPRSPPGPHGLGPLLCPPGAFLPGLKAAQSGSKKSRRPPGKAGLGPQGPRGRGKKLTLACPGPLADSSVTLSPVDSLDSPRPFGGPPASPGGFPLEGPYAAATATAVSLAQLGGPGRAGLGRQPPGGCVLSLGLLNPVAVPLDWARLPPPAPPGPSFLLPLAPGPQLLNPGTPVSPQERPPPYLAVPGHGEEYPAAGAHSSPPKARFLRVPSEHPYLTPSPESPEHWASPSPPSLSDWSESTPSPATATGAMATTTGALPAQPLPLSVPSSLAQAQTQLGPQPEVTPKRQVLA

[20] = small-molecule microarray binders of probe aEGFR, primary screen, biochemical, biotinylated probe, 635/667 nm fluorescence (AID 1097); settings: higher = more signal;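 also: probe is a biotinylated anti-EGFR antibody binding compounds printed on slides; score combines fluorescence near 667 nm and signal to noise of each spot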

Row | Compound | composite z-score [1] | composite z-score [2] | composite z-score [3] | composite z-score [4] | composite z-score [5] | composite z-score [6] | composite z-score [7] | z-score [8] | composite z-score [9] | composite z-score [10] | composite z-score [11] | z-score [12] | z-score [13] | z-score [14] | composite z-score [15] | z-score [16] | composite z-score [17] | composite z-score [18] | composite z-score [19] | composite z-score [20]
1 | CO[C@@H]1COC(=O)[C@@H]2CCCN2C(=O)CC=C[C@@H](C)[C@H](OC)COC(=O)[C@@H]2CCCN2C(=O)CC=C[C@H]1C | -0.614 | 0.164 | -0.113 | 0.0311 | -0.545 | -0.312 | 0.732 | 0.47 (inactive) | -0.0975 | 0.347 | 1.11 | -0.0171 (inactive) | -1.05 (inactive) | -0.258 (inactive) | -0.522 | 1.1 (inactive) | -0.166 | 1.14 | -0.325 | -0.0332
2 | COc1ccc([Si](C)(C)[C@H]2[C@H](CCO)O[C@@]3(C(=O)N(Cc4ccc(N5CCCCC5=O)cc4)c4ccccc43)[C@@H]2C)cc1 | 0.0352 | 0.959 | -0.0747 | -0.0971 | 0.308 | 1.46 | 1.05 | -4.59 (inactive) | 0.172 | -0.0994 | 1.54 | -0.025 (inactive) | -0.717 (inactive) | 2.28 (inactive) | 1.88 | 1.9 (inactive) | -0.116 | 0.993 | 1.07 | -0.0288
3 | CO[C@H]1COC(=O)[C@@H](C)COC(=O)[C@H](Cc2ccccc2)NC(=O)CC=C[C@H]1C | -0.678 | 0.995 | -0.107 | 0.131 | -0.26 | -0.323 | -0.703 | -0.117 (inactive) | 0.267 | 0.0216 | 0.525 | -0.662 (inactive) | -1.25 (inactive) | -0.544 (inactive) | -0.274 | 0.331 (inactive) | -0.302 | 1.26 | 0.722 | -0.188
4 | COCCOC(=O)N1C(=O)[C@@]2(c3cc(C#CCNC(N)=O)ccc31)[C@H](C(=O)N1CCCCCCC1)[C@H]1C(=O)O[C@H](c3ccccc3)[C@H](c3ccccc3)N1[C@@H]2c1ccccc1OCCO | 2.42 | 0.288 | 0.129 | 0.452 | 1.38 | 1.03 | 1.05 | -0.556 (inactive) | 1.29 | 0.851 | 1.2 | 1.42 (inactive) | -0.922 (inactive) | 3.58 (inactive) | 2.05 | -0.698 (inactive) | 0.957 | 0.601 | 1.04 | 0.295
5 | COC(=O)C1=CC(c2ccc(CO)cc2)=CC(C2CC2)N(Cc2sc3ccccc3c2Cl)C=C1C(=O)OC (stereo not given) | 0.541 | 1.99 | 0.0083 | 0.88 | 1.26 | 1.68 | 1.33 | -2.15 (inactive) | 1.32 | 0.065 | 1.55 | -2.21 (inactive) | -5.52 (inactive) | -1.12 (inactive) | 3.07 | -2.06 (inactive) | 0.214 | 0.331 | 1.1 | 0.157
6 | CCN1C(C)=C(C(=O)OC)[C@@H](c2ccccc2)N2C(=O)[C@](O)(C(=O)OC)[C@@H](c3ccccc3)C(C(=O)c3ccccc3)=C12 | -0.14 | 0.36 | -0.0493 | 0.671 | 0.442 | 0.607 | 0.708 | -4.12 (inactive) | 0.0486 | 0.141 | 0.481 | -0.59 (inactive) | -4.98 (inactive) | -0.714 (inactive) | 1.41 | 1.43 (inactive) | -0.132 | 0.416 | 0.685 | 0.0255
7 | CCCCCCc1nc(-c2cc(C)c(OC)c(C)c2)cc2c1[Si](C(C)C)(C(C)C)O[C@H]2c1ccccc1 | -0.315 | -0.397 | -0.14 | -0.324 | -0.209 | -0.626 | -1.04 | 0.119 (inactive) | 0.0223 | 0.0505 | -0.118 | 0.955 (inactive) | 0.659 (inactive) | -0.558 (inactive) | -0.685 | -0.54 (inactive) | -0.107 | -0.346 | -0.496 | -0.168
8 | Cc1ccc(S(=O)(=O)c2cc3oc2CC[C@@H](CO)NC(=O)N(C)Cc2cn(nn2)C[C@H](Cc2ccccc2)NC3=O)cc1 | 0.0181 | 0.345 | -0.0538 | 0.175 | -0.881 | 0.226 | 0.807 | -0.618 (inactive) | -0.265 | -0.194 | 0.0985 | 0.342 (inactive) | -0.772 (inactive) | 0.0417 (inactive) | 1.66 | 2.79 (inactive) | -0.131 | 0.0818 | -0.773 | -0.156
9 | C[C@H]1COC(=O)[C@@H]2CCCN2C(=O)[C@@H](C)COC(=O)[C@@H]2CCCN2C1=O | -0.295 | 0.491 | -0.163 | 0.0646 | 0.415 | -0.567 | -0.436 | -3.16 (inactive) | -0.041 | -0.134 | -0.8 | -0.173 (inactive) | -0.649 (inactive) | -1.65 (inactive) | -0.863 | 0.493 (inactive) | -0.175 | 0.381 | -0.493 | -0.071
10 | CC(C)[Si]1(C(C)C)O[C@@H](c2ccccc2)c2cc(C3CC3)nc(-c3ccc(Oc4ccccc4)cc3)c21 | 0.0382 | 0.0357 | -0.119 | -0.772 | -0.304 | -0.46 | -0.985 | -0.895 (inactive) | -0.148 | -0.0074 | -0.63 | 0.995 (inactive) | -0.808 (inactive) | 1.21 (inactive) | 0.369 | 1.94 (inactive) | -0.142 | -0.101 | -1.22 | -0.169
11 | CCC(=O)[C@]12O[C@@]3([C@@H]4C(=O)OCC[C@@H]41)N(Cc1ccccc1)C(C)=C(C(=O)OC)[C@@H](c1ccccc1)N3C2=O | 0.232 | -0.289 | -0.163 | -0.133 | -0.333 | -0.0829 | -0.814 | -0.0144 (inactive) | -0.348 | -0.134 | 0.131 | -0.641 (inactive) | -1.16 (inactive) | -1.17 (inactive) | -0.417 | 0.151 (inactive) | -0.143 | -1.66 | -0.406 | -0.246
